From PubChem BioAssay AID2284202 (EPA ToxCast)
Activity calls are given as the source filed them. Rule for the calls: active = hit-call score of the fitted dose curve at least 0.9, where 1 is the maximum; inactive = score below 0.9.

target: human Dopamine Transporter (DAT), SLC6A3 (gene 6531) (UniProt Q01959); assay: ERF_FR_TR_hSLC6A3: Eurofins (ERF) Radioligand Binding LeadHunter Assay for human Dopamine Transporter (DAT) Antagonism, conducted at France lab site
Description: ERF_FR_TR_hSLC6A3 is a biochemical, single-readout assay that uses extracted gene-proteins in a cell-free assay. Measurements were taken 2 hour after chemical dosing in a 96-well plate. See DAT Human Dopamine Transporter Binding (Antagonist Radioligand) Assay, Cerep.ERF_FR_TR_hSLC6A3 is an assay component calculated from the ERF_FR_TR_hSLC6A3 assay. It is designed to measure radioligand binding using a type of binding reporter as detected by scintillation counting with radiometry technology.Data from the assay component ERF_FR_TR_hSLC6A3 was analyzed at the assay endpoint, ERF_FR_TR_hSLC6A3, in the positive analysis fitting direction relative to DMSO as the negative control and baseline of activity. Using a type of binding reporter, loss-of-signal activity can be used to understand changes in binding as they relate to gene SLC6A3. To generalize the intended target to other relatable targets, this assay endpoint is annotated to the transporter intended target family, where the subfamily is SLC6 / Monoamine.
Human cells are incubated for 120 minutes at 4C with [3H]BTCP (4 nM) ligand and BTCP as control inhibitor. Test Sample Requirements: Minimum for 1) Screen: 60 ul of 10 mM stock -OR- 1 mg (pre-weighed) for 10 uM final testing. 2) Dose Response: 90 ul of 10 mM stock -OR- 1 mg (pre-weighed) for a top concentration at 10 uM.

human Dopamine Transporter (DAT), SLC6A3 (gene 6531), sequence (Q01959 whole entry, looked up): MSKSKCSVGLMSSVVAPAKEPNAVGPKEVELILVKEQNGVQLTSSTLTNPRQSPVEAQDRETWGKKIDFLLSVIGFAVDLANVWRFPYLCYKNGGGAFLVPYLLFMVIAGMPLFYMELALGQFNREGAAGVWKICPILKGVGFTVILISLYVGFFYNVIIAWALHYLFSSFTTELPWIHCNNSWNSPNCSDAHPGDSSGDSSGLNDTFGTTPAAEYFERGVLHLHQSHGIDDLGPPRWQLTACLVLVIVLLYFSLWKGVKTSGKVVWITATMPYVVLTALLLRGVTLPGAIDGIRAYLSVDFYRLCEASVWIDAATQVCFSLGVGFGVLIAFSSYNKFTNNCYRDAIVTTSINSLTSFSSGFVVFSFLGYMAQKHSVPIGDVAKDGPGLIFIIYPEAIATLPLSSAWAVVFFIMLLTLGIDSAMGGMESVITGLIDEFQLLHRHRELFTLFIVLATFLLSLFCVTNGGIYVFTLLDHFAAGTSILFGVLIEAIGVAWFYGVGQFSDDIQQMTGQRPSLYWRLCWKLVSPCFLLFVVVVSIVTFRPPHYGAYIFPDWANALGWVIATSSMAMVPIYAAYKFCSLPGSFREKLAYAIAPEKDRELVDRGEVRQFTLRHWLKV

Row | Structure (SMILES) | AC50
1 | COc1cc(CCC(=O)CC(=O)CCc2ccc(O)c(OC)c2)ccc1O | 2970 nM (active)
2 | O=C(/C=C/c1ccc(O)cc1)CC(=O)/C=C/c1ccc(O)cc1 | 2890 nM (active)
